Records with an inconclusive call do not appear. A call without a number means that no potency is given here. The source made the active and inactive calls. Calls follow the shape of the dose curve; as a rule, active = well fitted curve in the direction sought with a large enough effect; inconclusive = small, poorly fitted or top-dose-only effect, or another doubt; inactive = no such curve, though single readings can be large; an effect the other way counts as inactive or inconclusive.
Experiments:
[1] = biological target: Aldehyde dehydrogenase, mitochondrial (Homo sapiens) (UniProt P05091); assay: qHTS for Inhibitors of the Aldehyde Dehydrogenase Family (ALDH2) Primary screen (AID 2061308); conditions: ALDH2 enzyme inhibition qHTS, 1536-well; series mostly up to 56 µM; also: nearly all actives have a fitted effect of over 55% in size
[2] = biological target: Retinaldehyde dehydrogenase 3 (Homo sapiens) (UniProt P47895); assay: qHTS for Inhibitors of the Aldehyde Dehydrogenase Family (ALDH1A3) Primary screen (AID 2061315); conditions: ALDH inhibition qHTS; series mostly up to 56 µM

Structure (SMILES) | Potency [1] | Potency [2]
COc1cccc(C2c3c(ncn(-c4ccc(F)cc4)c3=N)Oc3ccc4ccccc4c32)c1 (stereo not drawn) | inactive | inactive
S=c1[nH]c2ccccc2n1CCc1ccccc1 | inactive | inactive
CN(Cc1ccco1)c1ncnc2ccc(-c3ccc4c(ccn4C)c3)cc12 | inactive | inactive
Cc1nnc(-c2cnn(C)c2N)n1CCCc1ccccc1 | inactive | inactive
COc1ccc(CNc2ccc(-c3nc4ccccc4[nH]3)cc2)cc1OC | inactive | inactive
COc1cccc(-c2ccc3ncnc(NCc4cccc(F)c4)c3c2)c1 | inactive | inactive
Cc1ccc(NS(=O)(=O)c2ccc3c(c2)CCN(C(=O)C(F)(F)F)C3)cc1C | inactive | inactive
CC1=C(C(=O)Nc2nc3ccccc3s2)C2(CCCC2)N=C(Nc2nc3ccccc3o2)N1 | inactive | inactive
COc1ccc([S+](=O)([O-])N2CCN([S+](=O)([O-])c3ccc4c(c3)OCCO4)CC2)c(OC)c1 | inactive | inactive
CCCn1c(C)nc2c(NCCO)nc(C)nc21 | inactive | inactive
CNc1oc(-c2cccc(Cl)c2)nc1C#N | inactive | inactive
Cc1ccc(-c2ccc(=O)n(CC(=O)N(C)C3CCCCCC3)n2)cc1 | inactive | inactive
Cc1cc(C)nc(NC(=S)N2CCN(c3cncnc3)CC2)c1 | inactive | inactive
COC(=O)c1cncc(NC(=O)c2cccs2)c1 | inactive | inactive
FC(F)(F)c1ccccc1-c1nc(NCc2ccc(-c3cccc(Cl)c3)cc2)c2ccccc2n1 | inactive | inactive
Cc1cccc(CNc2ncnc3ccc(-c4ccc5c(c4)OCCO5)cc23)c1 | inactive | inactive
O=C1c2ccccc2C(=O)N1c1cccc2ncccc12 | inactive | inactive
COc1ccc(-c2ccc3ncnc(NCc4nc(C)cs4)c3c2)cc1OC | inactive | inactive
O=C(Nc1ncc(Cc2ccc(C(F)(F)F)cc2)s1)c1ccc(-c2cccc([N+](=O)[O-])c2)o1 | inactive | inactive
CCC(O)(c1nnc(NCc2ccc3c(-c4ccc(F)cc4)cc(=O)oc3c2)o1)C(F)(F)F (stereo not drawn) | inactive | inactive
O=C1CCc2cc(S(=O)(=O)Nc3ccc(Cl)c(Cl)c3)c(F)cc2N1 | inactive | inactive
COc1ccc(NC(=O)c2cnn3c(C)cc(C)nc23)cc1Cl | inactive | inactive
CC(C)Oc1ccc(-c2ccc(=O)n(CC(=O)NCCc3ccccc3)n2)cc1 | inactive | inactive
C[C@@H]1CC[C@]2(C(=O)O)CC[C@]3(C(=O)O)C(=CCC4[C@@]5(C)CC[C@H](O[C@@H]6O[C@@H](C)[C@H](O[C@@H]7O[C@H](CO)[C@@H](O)[C@H](O)[C@H]7O)[C@@H](O)[C@H]6O)C(C)(C)C5CC[C@]43C)C2[C@H]1C (stereo partly drawn) | inactive | inactive
